From article PMC7819943, “Rice protein-binding microarrays: a tool to detect cis-acting elements near promoter regions in rice” come the findings set out here.

The full ranking holds about 68,000 sequences; the median of “fluorescence intensity (a.u.)” is about 9,100, and the highest 2% start at about 16,000. The full list was thinned out, with the highest values kept by preference.

OsWRKY34, sequence (Q0JBA9 entry or part of it): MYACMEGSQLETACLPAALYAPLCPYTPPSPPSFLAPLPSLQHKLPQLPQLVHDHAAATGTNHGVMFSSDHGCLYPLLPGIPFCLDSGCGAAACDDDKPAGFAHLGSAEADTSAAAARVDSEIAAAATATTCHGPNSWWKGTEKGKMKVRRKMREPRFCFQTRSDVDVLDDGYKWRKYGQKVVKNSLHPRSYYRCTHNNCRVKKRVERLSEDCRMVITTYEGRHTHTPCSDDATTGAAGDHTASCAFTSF

This assay deals with OsWRKY34 (Oryza sativa, UniProt Q0JBA9 1-250). The experiment in a line: protein-binding microarray (RPBM); PBS, 2% BSA, 51.3 ng/ul salmon testes DNA, 50 uM zinc acetate, 200 nM TF, 25 C, 1 h; high values mean tight binding. The conditions noted are these: protein: recombinant; tags: N-terminal polyhistidine and DsRed monomer fusion (pET32a); label: CyDye5-dUTP incorporated in the synthesized complementary strand; 3' TTTTT single-stranded linker to array surface; dsDNA, one strand shown. In short, it runs like this:
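The binding signal is fluorescence intensity per array feature (arbitrary units). Readings came from an Axon 4000B scanner after a washed, 2% BSA-blocked, double-stranded custom Agilent array had been incubated for 1 h at 25 °C with 200 nM protein and 50 µM zinc acetate. The protein was a Ni–NTA-purified transcription factor fused N-terminally to polyhistidine and DsRed, expressed in E. coli BL21-CodonPlus.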
As to “ATCCGTTGCCCTCGCTCCTATAACTGCGTTGACATGTCGCCGGAGTCACCTAGTGCAG”, the binding signal is 9550 fluorescence intensity (a.u.). To “AGGGGTGCTAATTGAGCCTATTTCGGGTGGGGCTCACTGACGGAGTCACCTAGTGCAG” belongs 15300 fluorescence intensity (a.u.). Turning to “AGGGATGGTTGGACTTATTTCTTTCGCGTTTTCCTTGGGTCGGAGTCACCTAGTGCAG”, the binding signal was 10900 fluorescence intensity (a.u.).

Take “ATTTTTTCACGTTCGGACCTATGGTTTTTTTGCCACTTTGCGGAGTCACCTAGTGCAG”: the binding signal is 8520 fluorescence intensity (a.u.). To “CCAAAAACCTCTACTCTTCCGCGTCTTGGAAAATTCTTCTCGGAGTCACCTAGTGCAG” belongs 9300 fluorescence intensity (a.u.). For the sequence “TAGCTCCAGTATTAATTTCTTTCCATCCTCCATTTTCTTGCGGAGTCACCTAGTGCAG”, the binding signal is 9120 fluorescence intensity (a.u.). For “ACTGTCTCGTATTCTATTCCTCATTCCTTCTCTTTTTTTCCGGAGTCACCTAGTGCAG” the value was 19600 fluorescence intensity (a.u.). “ACGCACCAACCGTCCCTCTTTCGCTCACACTCTTCCTTCCCGGAGTCACCTAGTGCAG”: the binding signal was 9700 fluorescence intensity (a.u.).

As to “TATTGGAACTATTACGACCACATGCTCTCTTCCTACTCTCCGGAGTCACCTAGTGCAG”, the binding signal was 9770 fluorescence intensity (a.u.). For “CCCACATTTTTTCTTCTCACTTATATGTGGGTCCCATAATCGGAGTCACCTAGTGCAG” the value was 8640 fluorescence intensity (a.u.); for “TTTTCTTTTTTCCCGCACTTTCTTTTCTTCCCGGAGATGTCGGAGTCACCTAGTGCAG”, 8400 fluorescence intensity (a.u.).

Take “TCCAACTTGGGGAGGGAGGGCCGTTTCAGCTCGGGCTTTTCGGAGTCACCTAGTGCAG”: the binding signal was 17200 fluorescence intensity (a.u.). For “AGGGGAGGCGTCGCTTGGTCGCCATCTTCGTCGTTTGCTTCGGAGTCACCTAGTGCAG” the value was 9720 fluorescence intensity (a.u.); for “ACTCCATATCGCTTCGCGATTTTTTGTTGACCAAATCAATCGGAGTCACCTAGTGCAG”, 9610 fluorescence intensity (a.u.); for “CTCTCTTGCCTCTCCTGTCTCTTTCTCGGATTTTTCTCATCGGAGTCACCTAGTGCAG”, 9020 fluorescence intensity (a.u.). For “CGGGCGGGGCGGGGCGGGTTCGCTCGTCGGATGTGTGGATCGGAGTCACCTAGTGCAG” the value was 23900 fluorescence intensity (a.u.); for “AGGAGAGGGGTTTACTCGGTTGAGGATTTTCTTGTTCTCACGGAGTCACCTAGTGCAG”, 8180 fluorescence intensity (a.u.). For “GGTTGGCTTCTTCTCGGTTTGTTCGTTCCTTGTGGTCGAGCGGAGTCACCTAGTGCAG” the value was 8240 fluorescence intensity (a.u.); for “GTTTACCATTGCATTCCCCGGTCCACGTGCATCAGTGCATCGGAGTCACCTAGTGCAG”, 9610 fluorescence intensity (a.u.); for “ACTGTATATCGATGGCCCACTCGGCCCGACCCGTCCCGGCCGGAGTCACCTAGTGCAG”, 10600 fluorescence intensity (a.u.). For the sequence “CCTTCGATTGACCTCCTCATCCTCTTCCCCTGCTTTCTTTCGGAGTCACCTAGTGCAG”, the binding signal is 9720 fluorescence intensity (a.u.). To “CTTTTCATCTTCTTGACGACTTGGTTGTTTGATTCATTTACGGAGTCACCTAGTGCAG” belongs 8830 fluorescence intensity (a.u.); to “CACCGTTAATTTTTTCTCACATGTTTGACCATTCATCTTACGGAGTCACCTAGTGCAG”, 14400 fluorescence intensity (a.u.).

In the case of “CTTCCTTTTCTCTTCTTCTTCTTCTTCTTTTGCGTGGGGACGGAGTCACCTAGTGCAG”, the binding signal was 9650 fluorescence intensity (a.u.). For “TTCCAGTTAGCAACGCATTGAGCCATTTTTACATATTCTGCGGAGTCACCTAGTGCAG” the value was 57100 fluorescence intensity (a.u.). Take “CCGACGCCTACTACTTCGCCCACTAGCCACGCGTGCTGCCCGGAGTCACCTAGTGCAG”: the binding signal is 9050 fluorescence intensity (a.u.).

With “TCTTCCTCATGCGATTTGGTTGGTTGGTTTGACGCTACACCGGAGTCACCTAGTGCAG”, the binding signal was 13600 fluorescence intensity (a.u.). For the sequence “GCCGTCTTTGCTTGATAGTCTTCGCCATGGGGACTTTGTCCGGAGTCACCTAGTGCAG”, the binding signal is 8210 fluorescence intensity (a.u.).

With “ACCCGCACACCGTCCCGTGCCAGCTGCCTCGCCACCGTTCCGGAGTCACCTAGTGCAG”, the binding signal was 11900 fluorescence intensity (a.u.). For “TTGCTCTCACATTTCGTGCACTACATCTTCTCGGTGGTCCCGGAGTCACCTAGTGCAG” the value was 8380 fluorescence intensity (a.u.); for “CATATGTATGAGGGTATCTTTGTTTTGGCTTTGGTCCCTTCGGAGTCACCTAGTGCAG”, 10200 fluorescence intensity (a.u.); for “TATTTACTTTATTTCCTCCATTTATGTCGTTTTAGTTTTGCGGAGTCACCTAGTGCAG”, 9590 fluorescence intensity (a.u.).

On to “TGTGCCCGCTGCGCCAAGGGCTACGCCGTCCAGTCCGACTCGGAGTCACCTAGTGCAG”, for which the binding signal was 48500 fluorescence intensity (a.u.). For “GGGAAGACGGTGGGGCGGGGACAGAGGTAGGGGAAGGAGGCGGAGTCACCTAGTGCAG” the value was 12600 fluorescence intensity (a.u.). To “CCGGGGCCGGCAGCGGCGGGCGGGCGGGCTCGAGCGGTGGCGGAGTCACCTAGTGCAG” belongs 9020 fluorescence intensity (a.u.); to “AATTCTCGTCTTCTCGGAGGTTTCTGAGGGGAGGGAGAGGCGGAGTCACCTAGTGCAG”, 8480 fluorescence intensity (a.u.). To “TGGGGATGGCGGAGGTTAGCGGCGCGCTTTTTTTTCTATTCGGAGTCACCTAGTGCAG” belongs 14500 fluorescence intensity (a.u.). With “GCTGCTGGTGGTGGTAGTAGGACTTGGGGCTCGTGTTGTGCGGAGTCACCTAGTGCAG”, the binding signal was 9720 fluorescence intensity (a.u.). As for “ATTATATTTTAGGTCGCATTTTGATTCTTTTCATGTAATCCGGAGTCACCTAGTGCAG”, the binding signal is 8660 fluorescence intensity (a.u.).

In the case of “CAACGAAAATACTAACAACATGCACCTGGCCGCGTTGACCCGGAGTCACCTAGTGCAG”, the binding signal is 13900 fluorescence intensity (a.u.). To “CCGCCGCCGCCGCCGCCGACCTTGTCACTCCGGCCGCTGCCGGAGTCACCTAGTGCAG” belongs 9390 fluorescence intensity (a.u.); to “ACGGTGGCGGGGATGTGGAGGGAGGTGCAGGGGTGCGGGGCGGAGTCACCTAGTGCAG”, 22600 fluorescence intensity (a.u.). To “TTTTTTGTTTTTTCTTTGAATTCTTTCCTTACGATTTTTGCGGAGTCACCTAGTGCAG” belongs 13400 fluorescence intensity (a.u.); to “GCTTGCCAACTTGTCCCAAATTTCCTTCGGCGTTTTTTCACGGAGTCACCTAGTGCAG”, 10800 fluorescence intensity (a.u.); to “CATCGATCGCACTAGTGTCGCTCTCTGGAAGTAATAGCCTCGGAGTCACCTAGTGCAG”, 8110 fluorescence intensity (a.u.). Turning to “TTTTCTTTCCTTTATTATTTTCTTTATCCTTTTTTTCTCCCGGAGTCACCTAGTGCAG”, the binding signal was 9250 fluorescence intensity (a.u.). For the sequence “GCTGTTTGACTTTTTCTTAATTAAGCTTCTTTATGTTTGACGGAGTCACCTAGTGCAG”, the binding signal is 19700 fluorescence intensity (a.u.).
